Inhibition data for 59 compounds are collected here from PubChem BioAssay AID602399 (Sanford-Burnham Center for Chemical Genomics, 2012).

As a reminder, the inhibition is the drop in the measured response relative to a control, in per cent.

Screen size: about 360,000 compounds; about 2,800 (0.78%) were called active. Only a selection was taken, and actives are over-represented in it overall. Unmarked numbers belong to inactive results. No stated cut-off is given here; in the data, active means inhibition above about 26%; inactive means the rest.

The test deals with Nicotinate-nucleotide adenylyltransferase NadD (Staphylococcus aureus N315). Put plainly: inhibitors of S. aureus NadD, primary screen, biochemical, colorimetric, uHTS (AID 602399). Conditions: purified NadD enzyme, colorimetric absorbance read-out; at 20 µM; hits give high values.
Turning to `COc1cccc(CN(C)C(=O)CC[C@H]2O[C@@H](n3cnc4c(NC(=O)c5ccccc5)ncnc43)[C@H](O)[C@@H]2O)c1`, the inhibition was -1.41%.

For the compound `CCOC(=O)C(C)n1nc(-c2ccccc2)c2ccccc2c1=O` (centres undefined), the inhibition was 4.56%.

In the case of `Cc1ccc(-c2csc(N3CCN(c4cc5c(cc4Cl)nc(-c4ccncc4)n5CCOCCO)CC3)n2)cc1`, the inhibition was -0.493%.

`Cc1ccc(CSCC2Nc3ccc(C(=O)N4CCN(c5ccc(F)cc5)CC4)cc3NC2=O)cc1` (centres undefined): the inhibition was 73.7% (active).

On to `COc1cc(NS(=O)(=O)c2ccc(NC(=S)NC(=O)c3ccc(Br)cc3)cc2)ncn1`, for which the inhibition is 16.5%.

For the compound `CC(=O)c1c(C)[nH]c(C(=O)COC(=O)c2cccc(S(=O)(=O)N(C)c3ccccc3)c2)c1C`, the inhibition was -2.3%.

On to `COc1cccc(-n2c(=S)sc3c(=O)n(-c4ccccc4C)c(SCC(=O)O)nc32)c1`, for which the inhibition is -0.498%.

In the case of `Cc1nc(-c2ccc(F)cc2)c(CC(=O)Nc2cc(S(=O)(=O)N3CCCCC3)ccc2C)s1`, the inhibition was 6.89%.

On to `O=C(N/N=C/c1ccc(Cl)cc1)c1nc2ccc([N+](=O)[O-])cc2c(=O)[nH]1`, for which the inhibition was 42.6% (active).

Turning to `Nc1[nH]c(=S)nc2nc(-c3ccccc3)c(-c3ccccc3)nc12`, the inhibition is 31.3% (active).

In the case of `COC(=O)c1ccc2nc(-c3ccccc3)c(Cc3ccc(OC)cc3C)n2c1`, the inhibition was 10.9%.

For `O=C(Nc1ccccc1)c1cc2ccccc2[nH]1`, the inhibition was 1.14%.

For `COc1ccccc1/C=C/C=N/n1c(-c2ccc(Cl)cc2Cl)n[nH]c1=S`, the inhibition was 28% (active).

In the case of `COc1ccc(C(NC(=O)C2CCN(CCCc3ccccc3)CC2)c2cccs2)cc1` (centres undefined), the inhibition is 0.814%.

Take `COC(=O)c1cccc(N(CC(=O)NCC2CCCO2)C(=O)CCC(=O)Nc2cc(C)on2)c1` (centres undefined): the inhibition is -10.6%.

Consider `Cc1ccc2nc(-c3ccco3)c(Cc3cccc(Cl)c3)n2c1`, for which the inhibition was 2.81%.

Turning to `CCCCn1ccnc1C(=O)c1cccc(S(=O)(=O)N2c3ccccc3CC2C)c1` (centres undefined), the inhibition is 9.25%.

For `CN(C)Cc1c(C(=O)N/N=C/c2ccccc2OCc2ccc(F)cc2)nnn1-c1nonc1N`, the inhibition was 5.11%.

Take `COc1ccc(Br)cc1/C=N/Nc1ccc(S(=O)(=O)Nc2ccccc2C(=O)O)cc1[N+](=O)[O-]`: the inhibition is 37.4% (active).

For the compound `Cc1ccnc2nc(C(=O)Nc3nnc(-c4ccccc4)o3)nn12`, the inhibition is -3.89%.

In the case of `COc1ccccc1CCNC(=O)C1CCN(C(=O)/C=C/c2ccccc2)CC1`, the inhibition was 1.36%.

Turning to `CNC[C@H]1Oc2c(NC(=O)C3CCCCC3)cccc2C(=O)N([C@H](C)CO)C[C@@H]1C`, the inhibition is 0.223%.

For the compound `CC1CCC2(CC1)NC(=O)N(CC(=O)c1cccn1C)C2=O` (centres undefined), the inhibition was -3.17%.

For the compound `CN(C)c1ccc(-n2cccc2/C=C2/SC(=Nc3ccc(F)cc3)NC2=O)cc1`, the inhibition was 24.9% (active).

Turning to `CCOc1ccc(NS(=O)(=O)c2ccc(C(=O)NCC3CCCO3)cc2)cc1` (centres undefined), the inhibition is -1.46%.

Turning to `CC(=O)NS(=O)(=O)c1ccc(N/C(N)=N/c2nc(C)cc(C)n2)cc1`, the inhibition was 4.03%.

Take `COC(=O)c1ccc(S(=O)(=O)N(CCO)Cc2ccccc2)n1C`: the inhibition is -0.726%.

For the compound `O=c1c(-c2ccccc2)cnc2n1CCS2`, the inhibition was -3.39%.

For `O=C(NC(Cc1c[nH]c2ccccc12)C(=O)N/N=C/c1ccc(Br)cc1)c1cccs1` (centres undefined), the inhibition is 32% (active).

Regarding `C[C@H]1CN([C@@H](C)CO)C(=O)c2cc(-c3ccccc3F)cnc2O[C@H]1CN(C)C(=O)C1CCOCC1`, the inhibition is -1.92%.

Turning to `O=C(NCc1ccncc1)c1ccc(NS(=O)(=O)c2cccc([N+](=O)[O-])c2)cc1`, the inhibition was -1.63%.

For the compound `CCCn1nnnc1NC(=O)COc1ccc(Cl)cc1C`, the inhibition was 8.48%.

For `O=[N+]([O-])c1ccccc1/C=N/n1c(COc2ccccc2)n[nH]c1=S`, the inhibition was 4.33%.

In the case of `CCc1c(C)c2c(C)[nH]nc2oc1=O`, the inhibition was -0.195%.

`CC(C)C[C@@H](CO)N1CCN(Cc2ccc(O)cc2)CCC1=O`: the inhibition was 4.79%.

Regarding `c1ccc(-c2nccc(-c3ccc(-n4cnc5ccccc54)cc3)n2)nc1`, the inhibition was 65.6% (active).

As to `Cc1ccc(C(=O)N/C(=C/c2ccco2)C(=O)NCCc2c[nH]c3ccccc23)cc1C`, the inhibition is 2.77%.

As to `COC(=O)c1ccc(/C=N/N2C(C)CCCC2C)cc1` (centres undefined), the inhibition was -8.27%.

As for `O=[N+]([O-])c1cc(S(=O)(=O)Nc2cccc(Cl)c2)ccc1N=Nc1c(O)[nH]c2ccccc12`, the inhibition is 61% (active).

With `CCc1ccc2c(c1)C1(NN=C(c3ccccc3)S1)C(=O)N2` (centres undefined), the inhibition was 3.11%.

For `COc1cccc2c1C(=O)c1c(O)c3c(c(O)c1C2=O)CC(O)(C(C)=NNC(=O)c1ccc(Cl)c(Cl)c1)CC3OC1CC(N)C(O)C(C)O1` (centres undefined), the inhibition was 38.5% (active).

For `Cc1c(S(=O)(=O)NCc2ccccc2)c(=O)n(C)c(=O)n1C`, the inhibition is -3.14%.

On to `O=C1NC[C@H](Cc2ccc(O)cc2)N(C[C@@H]2CCCN2C[C@H](Cc2ccccc2)N2C[C@H](Cc3ccccc3)N(CC3CCCCC3)C(=O)C2=O)C1=O`, for which the inhibition is 38.8% (active).

For the compound `C=CC1=C(C(=O)O)N2C(=O)[C@@H](NC(=O)/C(=N\OCC(=O)O)c3csc(N)n3)[C@H]2SC1`, the inhibition is 15.8%.

As to `Cc1ccc(C2=NN(C(=O)COc3ncnc4ccccc34)C(c3ccco3)C2)cc1` (centres undefined), the inhibition is 0.743%.

With `CC(=O)N(c1ccc2oc(=O)sc2c1)S(=O)(=O)c1ccc(C)cc1`, the inhibition is -4.06%.

As to `Cc1cccc(C2C3=C(CCCC3=O)N=C3c4ccccc4C(=O)C32)c1` (centres undefined), the inhibition is 3.15%.

For the compound `COc1ccc(C(=O)N2CCCCC2c2cc(C(=O)Nc3ccc(F)c(Cl)c3)no2)cc1` (centres undefined), the inhibition is 2.01%.

In the case of `Cc1cc2nc(-c3ccc(Cl)cc3)c(Cc3cccc(F)c3)n2c(C)c1Br`, the inhibition was 28.5%.

Turning to `CCc1nc2oc3ccccc3c(=O)c2c(=O)n1Cc1ccc(OC)cc1`, the inhibition was 2.99%.

Turning to `CC(=O)c1c(C)n([O-])c2ccccc2[n+]1=O`, the inhibition was 4.16%.

In the case of `Cc1noc(C)c1S(=O)(=O)N(C)C[C@H]1Oc2ccc(NC(=O)C3CC3)cc2C(=O)N([C@H](C)CO)C[C@@H]1C`, the inhibition is 4.79%.

As to `Cn1c2ccccc2c(=O)c2c(=O)n(Cc3ccco3)c(COc3ccccc3)nc21`, the inhibition was 42.5% (active).

For `O=C(c1ccc(C(F)(F)F)cc1)N1CCC(=O)N([C@H](COCc2ccccc2)Cc2ccccc2)CC1`, the inhibition was -5.31%.

For the compound `C=CCOc1ccccc1NC(=O)CN1C(=O)CNC1=O`, the inhibition was -2.12%.

For the compound `CCC1C(C#N)=C(SC)NC2=C1C(=O)CC(C)(C)C2` (centres undefined), the inhibition is 0.666%.

Turning to `O=c1[nH]c(CSc2ncc(-c3ccc(F)cc3)n2Cc2ccco2)nc2ccccc12`, the inhibition is 1.31%.

On to `O=C1CC2(CCCC2)Oc2ccc(Cl)cc21`, for which the inhibition was -1.24%.

Take `COC(=O)CC(CC(=O)OC)n1cccc1`: the inhibition was -1.87%.
